The source of these data is PubChem BioAssay.

The source made the active and inactive calls.

For assay [1], the system named is PRMT1 (protein arginine N-methyltransferase 1). The assay can be described thus: PRMT1 binders on small-molecule microarrays, primary screen, biochemical, small-molecule microarray, 635 nm fluorescence (AID 1088).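 Also: binding of Prmt1 protein to compounds spotted on small-molecule microarray slides.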 The settings on record: small-molecule microarray binding, higher = more signal.
A short description of assay [2]: yeast growth modulation, basal conditions, primary screen, YJM789 clinical isolate, OD600, 24 h (AID 1089).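 Also: growth of clinical yeast isolate S. cerevisiae YJM 789 seeded 1000 cells per well; test concentration not given here.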 Particulars: S. cerevisiae YJM789 growth, higher = more signal, called active from +8 up or from −8 down.
The nature of assay [3]: fission yeast growth modulation, primary screen, strain 972, OD600, 24 h, no modulator (AID 1090).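 Also: basal condition with compound alone and no growth modifier present; test concentration not given here.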 The settings on record: S. pombe 972 growth, higher = more signal, called active from +8 up or from −8 down.
Assay [4] in a line: S. cerevisiae growth modulation with rapamycin, primary screen, strain BY4716, OD600, 96 h (AID 1091). Also: test concentration not given here. The settings on record: higher = more signal, called active from +8 up or from −8 down.
The target of assay [5] is Torsin-1A-interacting protein 2 (Homo sapiens) (UniProt Q8NFQ8). The assay can be described thus: LULL1 binders on small-molecule microarray, primary screen, cell lysate, human LULL1 lysate, 635/667 nm fluorescence (AID 1092).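 Also: probe is lysate of COS7 cells overexpressing human LULL1; score merges per-feature 667 nm fluorescence with signal-to-noise.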 Particulars: hLULL1 lysate binding, 635 nm fluorescence, higher = more signal.
Assay [6] is described as follows: E. coli growth modulation, two-sided OD650, primary screen, E. coli filamentation project, strain DRC41, 24 h (AID 1093).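 Also: MC1000 strain lacking acrAB efflux and sulA so SOS filamentation is blocked; test concentration not given here.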 The settings on record: OD650, 24 h, higher = more signal, called active from +8 up or from −8 down.
Assay [7] in a line: small-molecule microarray binders of probe aLefty2, primary screen, biochemical, biotinylated probe, 635/667 nm fluorescence (AID 1094).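 Also: score merges spot fluorescence near 667 nm with spot signal-to-noise ratio.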 The settings on record: higher = more signal.
Assay [8] has as its system Noggin (protein binding on small-molecule microarray). Put plainly: Noggin binders on small-molecule microarray, primary screen, biochemical, 635/667 nm fluorescence (AID 1095).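 Also: score merges 667 nm feature fluorescence with signal to noise over triplicate slides.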 Particulars: 635 nm fluorescence, higher = more signal.
Assay [9] deals with Neurogenic locus notch homolog protein 3 (Homo sapiens) (UniProt Q9UM47). Put plainly: NOTCH3 binders on small-molecule microarray, primary screen, biochemical, 635/667 nm fluorescence (AID 1096). The settings on record: NOTCH3 binding, 635 nm fluorescence, higher = more signal.
The nature of assay [10]: small-molecule microarray binders of probe aEGFR, primary screen, biochemical, biotinylated probe, 635/667 nm fluorescence (AID 1097).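 Also: probe is a biotinylated anti-EGFR antibody binding compounds printed on slides; score combines fluorescence near 667 nm and signal to noise of each spot.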 The settings on record: higher = more signal.
For assay [11], the system named is Plasmodium falciparum Sir2 (PF13_0152, Sir2A). The assay can be described thus: pfSir2 binders on small-molecule microarrays, primary screen, biochemical, small-molecule microarray, 635 nm fluorescence (AID 1098).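 Also: score merges spot fluorescence intensity with its signal-to-noise ratio.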 The settings on record: small-molecule microarray binding, fluorescence 635 nm; higher = more signal.
Assay [12] is described as follows: small-molecule microarray binders of probe aDKK1, primary screen, biochemical, biotinylated probe, 635/667 nm fluorescence (AID 1099).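 Also: score merges 667nm spot fluorescence with signal to noise across triplicate slides; reference of the scale not given here.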 The settings on record: higher = more signal.
The nature of assay [13]: small-molecule microarray binders of probe aCHRDL2, primary screen, biochemical, biotinylated probe, 635/667 nm fluorescence (AID 1100). Particulars: higher = more signal.
The nature of assay [14]: splicing luciferase reporter signal modulators, primary screen, spliceosome inhibition project, cell-based, HEK293, splice +/- reporter (AID 1101).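 Also: HEK293 cells carrying a splicing-competent luciferase reporter gene; test concentration not given here.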 The settings on record: luminescence, 24 h, higher = more signal, called active from +8 up or from −8 down.
In assay [15] the target is Fibroblast growth factor 10 (Homo sapiens) (UniProt O15520). The assay can be described thus: FGF10 binders on small-molecule microarrays, primary screen, biochemical, small-molecule microarray, 635 nm fluorescence (AID 1102). The settings on record: FGF10 binding, fluorescence 635 nm, higher = more signal.
Assay [16] concerns glycogen synthase kinase-3 (GSK3A per assay name; protocol says GSK3B). The assay can be described thus: GSK3 binders on small-molecule microarrays, primary screen, biochemical, small-molecule microarray, 635 nm fluorescence, GSK3A (AID 1103). Also: the record names both GSK3A and GSK3B. The settings on record: small-molecule microarray binding, fluorescence 635 nm; higher = more signal.
Assay [17] concerns the target Epidermal growth factor receptor (Homo sapiens) (UniProt P00533). Put plainly: EGFR binders on small-molecule microarrays, primary screen, biochemical, small-molecule microarray, 635 nm fluorescence (AID 1104).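 Also: score merges 667 nm emission intensity with spot signal to noise over triplicate slides.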 Particulars: EGFR binding, higher = more signal.
For assay [18], the target named is Follistatin-related protein 3 (Homo sapiens) (UniProt O95633). The assay can be described thus: FSTL3 binders on small-molecule microarrays, primary screen, biochemical, small-molecule microarray, 635 nm fluorescence (AID 1105).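 Also: score merges emission near 667 nm and signal to noise per printed spot across three slides.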 Particulars: FSTL3 binding, higher = more signal.
Assay [19] concerns the target Dickkopf-related protein 1 (Homo sapiens) (UniProt O94907). The assay can be described thus: DKK1 binders on small-molecule microarrays, primary screen, biochemical, small-molecule microarray, 635 nm fluorescence scan (AID 1106).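 Also: score merges emission near 667 nm with signal to noise over three replicate slides.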 The settings on record: DKK1 binding, higher = more signal.
Assay [20] relates to Inhibin beta A chain (activin A). Put plainly: INHBA (activin A) binders on microarrays, primary screen, biochemical, small-molecule microarray, 635 nm fluorescence scan (AID 1107).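 Also: mouse activin A protein probed at 4.33 µg/mL on printed slides; score merges bound-protein fluorescence near 667 nm with spot signal-to-noise.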 The settings on record: small-molecule microarray binding, higher = more signal.

Sequence of Torsin-1A-interacting protein 2 (Homo sapiens) (Q8NFQ8 whole entry, looked up): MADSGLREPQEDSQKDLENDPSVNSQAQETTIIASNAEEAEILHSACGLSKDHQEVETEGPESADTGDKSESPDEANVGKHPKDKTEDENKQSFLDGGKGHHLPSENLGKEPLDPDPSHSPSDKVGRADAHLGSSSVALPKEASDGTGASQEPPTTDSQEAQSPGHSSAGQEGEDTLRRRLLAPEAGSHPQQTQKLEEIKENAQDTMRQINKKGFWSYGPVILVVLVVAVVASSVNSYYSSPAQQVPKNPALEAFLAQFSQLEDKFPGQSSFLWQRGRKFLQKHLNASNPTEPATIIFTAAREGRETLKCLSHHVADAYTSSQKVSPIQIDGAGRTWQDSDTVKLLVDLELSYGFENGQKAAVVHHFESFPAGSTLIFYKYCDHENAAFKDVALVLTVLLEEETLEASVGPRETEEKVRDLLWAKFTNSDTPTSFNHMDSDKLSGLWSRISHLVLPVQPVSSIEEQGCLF
Sequence of Dickkopf-related protein 1 (Homo sapiens) (O94907 whole entry, looked up): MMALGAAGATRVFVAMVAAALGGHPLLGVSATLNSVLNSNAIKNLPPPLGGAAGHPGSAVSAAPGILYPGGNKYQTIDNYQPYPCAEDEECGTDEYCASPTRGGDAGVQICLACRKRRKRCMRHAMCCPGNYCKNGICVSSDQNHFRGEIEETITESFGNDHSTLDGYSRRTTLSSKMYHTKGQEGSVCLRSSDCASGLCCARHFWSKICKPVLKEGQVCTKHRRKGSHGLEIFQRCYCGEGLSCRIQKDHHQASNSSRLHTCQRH
Sequence of Neurogenic locus notch homolog protein 3 (Homo sapiens) (Q9UM47 whole entry, looked up): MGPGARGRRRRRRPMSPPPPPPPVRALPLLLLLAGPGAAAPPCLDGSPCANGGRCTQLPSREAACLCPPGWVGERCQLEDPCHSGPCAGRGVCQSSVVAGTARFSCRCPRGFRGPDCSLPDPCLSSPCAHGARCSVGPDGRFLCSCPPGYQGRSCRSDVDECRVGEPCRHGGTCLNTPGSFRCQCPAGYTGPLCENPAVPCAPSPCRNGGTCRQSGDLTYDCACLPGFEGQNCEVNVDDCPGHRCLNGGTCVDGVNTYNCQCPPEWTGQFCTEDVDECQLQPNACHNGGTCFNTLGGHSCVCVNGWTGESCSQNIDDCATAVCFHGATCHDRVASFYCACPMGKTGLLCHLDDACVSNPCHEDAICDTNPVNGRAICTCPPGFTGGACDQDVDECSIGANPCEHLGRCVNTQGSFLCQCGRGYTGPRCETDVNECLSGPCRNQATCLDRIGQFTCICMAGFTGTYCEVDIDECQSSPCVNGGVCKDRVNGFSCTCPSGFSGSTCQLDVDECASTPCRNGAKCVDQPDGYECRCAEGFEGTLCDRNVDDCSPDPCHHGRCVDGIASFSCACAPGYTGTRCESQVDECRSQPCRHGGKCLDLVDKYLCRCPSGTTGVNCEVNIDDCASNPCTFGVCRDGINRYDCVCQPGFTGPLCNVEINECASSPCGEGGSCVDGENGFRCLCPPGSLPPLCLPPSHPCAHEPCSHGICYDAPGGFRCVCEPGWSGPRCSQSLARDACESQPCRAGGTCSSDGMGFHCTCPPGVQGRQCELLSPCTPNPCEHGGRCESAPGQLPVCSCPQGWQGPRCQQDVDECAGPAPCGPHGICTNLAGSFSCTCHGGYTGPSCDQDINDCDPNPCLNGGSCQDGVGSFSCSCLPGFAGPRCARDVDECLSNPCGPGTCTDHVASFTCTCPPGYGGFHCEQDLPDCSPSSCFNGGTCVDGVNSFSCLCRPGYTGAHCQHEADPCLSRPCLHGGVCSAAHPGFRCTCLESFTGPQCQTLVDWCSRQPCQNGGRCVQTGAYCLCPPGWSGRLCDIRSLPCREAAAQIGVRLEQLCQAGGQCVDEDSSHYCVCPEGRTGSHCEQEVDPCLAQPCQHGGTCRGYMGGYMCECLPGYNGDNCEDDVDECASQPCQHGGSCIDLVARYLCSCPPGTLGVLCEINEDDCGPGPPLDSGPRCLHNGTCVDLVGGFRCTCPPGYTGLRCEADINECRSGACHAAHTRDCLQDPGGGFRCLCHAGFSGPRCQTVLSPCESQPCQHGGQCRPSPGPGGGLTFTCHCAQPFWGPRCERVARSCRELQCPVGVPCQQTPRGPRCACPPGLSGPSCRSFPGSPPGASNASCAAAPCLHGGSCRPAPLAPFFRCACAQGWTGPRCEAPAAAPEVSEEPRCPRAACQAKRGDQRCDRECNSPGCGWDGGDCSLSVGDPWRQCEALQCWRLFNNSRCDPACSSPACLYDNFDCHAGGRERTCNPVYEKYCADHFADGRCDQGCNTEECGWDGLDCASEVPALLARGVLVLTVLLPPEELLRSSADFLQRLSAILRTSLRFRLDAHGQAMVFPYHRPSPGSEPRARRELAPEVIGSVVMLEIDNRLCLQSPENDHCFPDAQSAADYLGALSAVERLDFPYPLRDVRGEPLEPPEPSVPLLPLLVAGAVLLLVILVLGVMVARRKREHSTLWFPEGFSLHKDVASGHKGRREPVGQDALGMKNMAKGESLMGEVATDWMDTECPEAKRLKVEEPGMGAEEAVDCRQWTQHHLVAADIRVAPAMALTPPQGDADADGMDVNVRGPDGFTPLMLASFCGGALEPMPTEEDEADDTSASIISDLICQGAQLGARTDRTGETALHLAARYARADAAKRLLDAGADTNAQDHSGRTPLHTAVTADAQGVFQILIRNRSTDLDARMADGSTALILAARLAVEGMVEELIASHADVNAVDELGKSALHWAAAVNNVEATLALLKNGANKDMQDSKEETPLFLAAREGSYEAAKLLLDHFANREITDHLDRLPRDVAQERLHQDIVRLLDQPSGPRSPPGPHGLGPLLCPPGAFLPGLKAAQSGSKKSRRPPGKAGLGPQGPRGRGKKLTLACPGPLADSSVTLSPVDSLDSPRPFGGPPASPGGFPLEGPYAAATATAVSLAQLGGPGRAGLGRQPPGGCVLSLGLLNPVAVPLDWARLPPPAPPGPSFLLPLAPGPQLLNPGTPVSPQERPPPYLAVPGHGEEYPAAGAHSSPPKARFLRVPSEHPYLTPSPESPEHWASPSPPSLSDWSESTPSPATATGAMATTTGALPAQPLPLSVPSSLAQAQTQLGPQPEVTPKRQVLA
Sequence of Follistatin-related protein 3 (Homo sapiens) (O95633 whole entry, looked up): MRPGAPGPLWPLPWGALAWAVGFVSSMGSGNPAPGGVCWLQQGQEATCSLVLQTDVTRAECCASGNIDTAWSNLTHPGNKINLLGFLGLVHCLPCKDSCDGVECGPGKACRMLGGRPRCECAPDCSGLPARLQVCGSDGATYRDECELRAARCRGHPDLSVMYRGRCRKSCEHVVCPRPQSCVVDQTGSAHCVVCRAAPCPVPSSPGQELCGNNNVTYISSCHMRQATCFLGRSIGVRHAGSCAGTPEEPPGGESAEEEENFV
Sequence of Epidermal growth factor receptor (Homo sapiens) (P00533 whole entry, looked up): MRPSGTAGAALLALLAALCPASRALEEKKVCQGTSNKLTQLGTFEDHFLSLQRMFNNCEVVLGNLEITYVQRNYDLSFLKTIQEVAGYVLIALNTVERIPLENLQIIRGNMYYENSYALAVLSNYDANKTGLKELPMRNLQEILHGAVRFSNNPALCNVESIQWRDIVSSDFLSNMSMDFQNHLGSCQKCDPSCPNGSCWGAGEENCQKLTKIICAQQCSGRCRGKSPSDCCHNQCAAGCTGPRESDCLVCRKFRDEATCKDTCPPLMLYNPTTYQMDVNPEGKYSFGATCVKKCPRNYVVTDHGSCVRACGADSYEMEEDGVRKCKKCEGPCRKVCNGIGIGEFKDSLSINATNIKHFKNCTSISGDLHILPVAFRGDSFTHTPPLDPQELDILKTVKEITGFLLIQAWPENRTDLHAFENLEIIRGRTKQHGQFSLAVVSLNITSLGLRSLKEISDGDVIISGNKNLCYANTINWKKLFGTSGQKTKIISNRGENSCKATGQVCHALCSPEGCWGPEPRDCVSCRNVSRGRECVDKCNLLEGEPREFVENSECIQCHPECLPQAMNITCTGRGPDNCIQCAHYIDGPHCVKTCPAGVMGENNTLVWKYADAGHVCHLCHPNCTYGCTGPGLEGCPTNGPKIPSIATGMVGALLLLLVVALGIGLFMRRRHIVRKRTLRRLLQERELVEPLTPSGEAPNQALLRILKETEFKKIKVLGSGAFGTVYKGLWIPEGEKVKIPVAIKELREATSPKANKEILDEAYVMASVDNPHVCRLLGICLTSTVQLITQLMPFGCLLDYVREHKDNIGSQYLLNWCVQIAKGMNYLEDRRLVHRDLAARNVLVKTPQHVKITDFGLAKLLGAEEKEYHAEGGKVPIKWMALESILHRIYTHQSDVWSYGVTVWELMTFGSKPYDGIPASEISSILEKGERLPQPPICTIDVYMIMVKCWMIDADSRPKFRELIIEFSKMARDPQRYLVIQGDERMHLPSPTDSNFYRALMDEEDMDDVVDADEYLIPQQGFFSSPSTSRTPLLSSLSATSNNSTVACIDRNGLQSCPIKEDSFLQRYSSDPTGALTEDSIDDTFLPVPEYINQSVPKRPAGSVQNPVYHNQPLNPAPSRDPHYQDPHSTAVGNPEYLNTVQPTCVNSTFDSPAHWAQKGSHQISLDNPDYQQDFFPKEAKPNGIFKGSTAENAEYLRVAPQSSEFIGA
Sequence of Fibroblast growth factor 10 (Homo sapiens) (O15520 whole entry, looked up): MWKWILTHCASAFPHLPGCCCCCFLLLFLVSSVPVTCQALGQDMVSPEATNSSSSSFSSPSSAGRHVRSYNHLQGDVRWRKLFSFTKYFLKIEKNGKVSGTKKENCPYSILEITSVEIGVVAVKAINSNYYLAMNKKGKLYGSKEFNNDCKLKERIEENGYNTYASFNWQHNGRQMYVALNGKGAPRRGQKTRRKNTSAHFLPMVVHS

Regarding `CCN(CC)c1ccc(N2CC=CC34O[C@@H]5/C=C\CCC(C)OC(=O)C5[C@H]3C(=O)N(CCO)[C@@H]4C2=O)cc1` (stereo not given in full), the composite z-score in [1] was 1.2; in assay [5], 3.17; in assay [7], -0.134; in assay [8], -0.563; in assay [9], 0.0541; in assay [10], -0.203. Also, the composite z-score in [11] is 0.752; in assay [12], -0.18; in assay [13], 0.477; in assay [15] it was -0.736; in assay [16], -0.565; in [17], -0.968. Besides, the results for the composite z-score in assay [18], in [19] and in assay [20] were -0.421, -0.771 and 0.907, respectively. The z-score in assay [2] was -1.27 (inactive); in [3], -2.02 (inactive); in assay [4] it was -0.806 (inactive); in assay [6] it was 0.565 (inactive); in assay [14] it was 0.00168 (inactive).

On to `[N-]=[N+]=NCc1ccccc1C[C@@]1(C(N)=O)N=C(c2ccc(OCCCO)cc2)O[C@@H]1c1ccccc1CN=[N+]=[N-]`, for which the composite z-score is 1.22 in assay [1]; 2.94 in [5]; 0.123 in assay [7]; -0.0392 in assay [8]; 0.808 in [9]; 0.263 in assay [10]. Besides, the composite z-score in assay [11] is 0.448; in assay [12] it was 1.09; in assay [13], 0.378; in [15], 1.26; in assay [16], 0.989; in assay [17], -0.238. In addition, the composite z-score in assay [18] came out at 0.165; in [19] it was 0.0137; in [20], 0.764. In addition, the z-score in assay [2] is 0.656 (inactive); in assay [3], -0.0127 (inactive); in assay [4], 0.0339 (inactive); in assay [6] it was 0.585 (inactive); in [14], 0.515 (inactive).

Turning to `O=C1O[C@@H](c2ccccc2)[C@@H](c2ccccc2)N2[C@@H](c3ccc(O)cc3)[C@]3(C(=O)Nc4ccc(C#CCCO)cc43)[C@@H](C(=O)NC[C@H](O)c3ccccc3)[C@H]12`, the composite z-score is 0.581 in assay [1]; 2.9 in assay [5]; -0.112 in assay [7]; 1.11 in assay [8]; -0.494 in assay [9]; -0.202 in assay [10]. Besides, the composite z-score in assay [11] was -0.029; in assay [12], -0.301; in assay [13] it was 0.785; in assay [15] it was -1.01; in [16] it was -0.375; in assay [17] it was -0.637. The composite z-score in [18] is -0.802; in assay [19] it was -1.26; in assay [20] it was -0.926. In addition, the z-score in assay [2] is 0.235 (inactive); in [3] it was -0.137 (inactive); in assay [4], 0.914 (inactive); in assay [6], 0.231 (inactive); in assay [14], 0.0041 (inactive).

As to `O=C1NCC(=O)N2[C@@H]1C[C@@H](C(=O)O)[C@H]2c1ccc(O)cc1`, the composite z-score is 1.56 in [1]; 2.6 in assay [5]; 0.0875 in assay [7]; 1.44 in [8]; 1.08 in assay [9]; -0.326 in assay [10]. Moreover, the composite z-score is 1.41 in assay [11]; -0.0052 in [12]; 0.128 in assay [13]; 0.944 in assay [15]; 1.32 in [16]; -0.0519 in assay [17]. Further, the values for the composite z-score in assay [18], in assay [19] and in [20] were 1.37, 1.78 and 0.571, respectively. Moreover, the z-score was 0.442 (inactive) in assay [2]; -0.498 (inactive) in [3]; 0.318 (inactive) in assay [4]; 0.984 (inactive) in [6]; -0.22 (inactive) in assay [14].

`O=C1NC(=O)C2C1C=CC(C(O)c1cc(C(F)(F)F)cc(C(F)(F)F)c1)N2Nc1ccc(Cl)cc1Cl` (stereo not given): the composite z-score is 0.33 in assay [1]; 2.24 in assay [5]; 0.0094 in assay [7]; -0.93 in [8]; 0.398 in assay [9]; 0.228 in assay [10]. The composite z-score is 0.314 in assay [11]; 0.853 in assay [12]; 0.824 in assay [13]; 0.336 in assay [15]; -0.514 in assay [16]; -0.66 in assay [17]. Also, the composite z-score in assay [18] is -0.0146; in assay [19], -0.953; in assay [20], 0.701. Further, the z-score in assay [2] is -1.44 (inactive); in [3] it was -17 (active); in assay [4], -0.256 (inactive); in [6] it was -2.34 (inactive); in assay [14], 0.916 (inactive).

For the molecule `O=C(N1CCCCC1)[C@@]1(Cc2ccccc2)COC(c2ccc(OCCCO)cc2)=N1`, the composite z-score was 1.31 in [1]; 3.21 in assay [5]; 0.511 in [7]; -0.315 in [8]; 0.622 in assay [9]; 0.548 in assay [10]. The composite z-score in assay [11] was 1.48; in [12], 1.11; in [13] it was 1.25; in assay [15], 1.44; in [16] it was 0.705; in assay [17] it was -0.153. Also, the composite z-score was 0.12 in assay [18], -0.275 in assay [19] and 0.691 in assay [20]. Also, the z-score was -0.22 (inactive) in assay [2]; -5.35 (inactive) in assay [3]; 1.58 (inactive) in assay [4]; 1.06 (inactive) in [6]; 0.419 (inactive) in [14].

As to `CC(=O)NCCCC[C@@H]1NC(=O)[C@@H]2C[C@H](C(=O)O)[C@H](c3ccc(O)cc3)N2C1=O`, the composite z-score in [1] is -0.728; in assay [5] it was 2.17; in assay [7] it was 0.0208; in [8], -1.42; in [9], -1.27; in assay [10], -0.322. Also, the composite z-score is 1.66 in [11]; -0.106 in assay [12]; 1.06 in assay [13]; -0.947 in [15]; -1.18 in assay [16]; -1.7 in assay [17]. The figures for the composite z-score in assay [18], in assay [19] and in assay [20] were -1.98, -1.46 and -2.08, respectively. Besides, the z-score in assay [2] was 0.611 (inactive); in assay [3], 1.36 (inactive); in assay [4], 0.442 (inactive); in assay [6], 0.129 (inactive); in assay [14], -0.905 (inactive).
